# Experimental data published in article PMC7862700, “An all-to-all approach to the identification of sequence-specific readers for epigenetic DNA modifications on cytosine”.
# Experiments:
# Experiment in all cases: DAPPL (digital affinity profiling via proximity ligation, sequencing); 10 mM Tris-HCl pH 7.5, 50 mM NaCl, 1 mM DTT, 4% glycerol, room temperature, 30 min; GST-TFs on glutathione beads, 16-mer random dsDNA library, 0.1% formaldehyde crosslink after washing; high values mean tight binding
# FEV = molecular target: T1, FEV (Homo sapiens, UniProt Q99581 1-238); settings: protein: recombinant; tags: N-terminal GST; dsDNA, one strand shown
# T1 sequence: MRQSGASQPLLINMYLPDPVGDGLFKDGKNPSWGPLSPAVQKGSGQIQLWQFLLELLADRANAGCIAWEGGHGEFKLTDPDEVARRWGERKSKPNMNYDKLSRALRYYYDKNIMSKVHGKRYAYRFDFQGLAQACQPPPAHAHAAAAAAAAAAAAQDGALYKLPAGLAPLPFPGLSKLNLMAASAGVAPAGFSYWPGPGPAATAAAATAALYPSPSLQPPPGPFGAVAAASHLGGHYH
# Summary of the method: (§1)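 Sequencing on an Illumina NextSeq500 followed washing, crosslinking with 0.1% formaldehyde, proximity ligation (BsaI/T4 ligase, 1 h, 37 °C) and PCR amplification of pools that had been incubated for 30 min at room temperature with 200 nmole of a random double-stranded 16-mer DNA library in Tris/NaCl/DTT/glycerol buffer. Each pool held DNA-barcoded human transcription factors, expressed in yeast as GST fusions and captured on glutathione beads, plus a tag-only sample. Binding signal is a hexamer's read frequency for a factor divided by its frequency in the tag-only sample.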
# ETV5 = ETV5 (Homo sapiens, UniProt P41161 1-510); settings: protein: recombinant; tags: N-terminal GST; dsDNA, one strand shown
# Summary of the method: as §1
# HSF1 = HSF1 (Homo sapiens, UniProt Q00613 1-529); settings: protein: recombinant; tags: N-terminal GST; chain copies: 3; dsDNA, one strand shown
# Summary of the method: as §1
# SPIC = molecular target: T2, SPIC (Homo sapiens, UniProt Q8N5J4 1-248); settings: protein: recombinant; tags: N-terminal GST; dsDNA, one strand shown
# T2 sequence: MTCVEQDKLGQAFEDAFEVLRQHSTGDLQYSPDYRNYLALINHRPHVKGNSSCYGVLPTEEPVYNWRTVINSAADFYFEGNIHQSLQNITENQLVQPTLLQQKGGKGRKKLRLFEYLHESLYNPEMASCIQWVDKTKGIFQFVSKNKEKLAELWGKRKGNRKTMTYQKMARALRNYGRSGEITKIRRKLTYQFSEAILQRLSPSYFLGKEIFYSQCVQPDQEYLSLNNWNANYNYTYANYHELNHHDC
# Summary of the method: as §1
# ELF4 = ELF4 (Homo sapiens, UniProt Q99607 1-663); settings: protein: recombinant; tags: N-terminal GST; dsDNA, one strand shown
# Summary of the method: as §1
# ELK4 = molecular target: T3, ELK4 (Homo sapiens, UniProt P28324-2 1-405); settings: protein: recombinant; tags: N-terminal GST; dsDNA, one strand shown
# T3 sequence: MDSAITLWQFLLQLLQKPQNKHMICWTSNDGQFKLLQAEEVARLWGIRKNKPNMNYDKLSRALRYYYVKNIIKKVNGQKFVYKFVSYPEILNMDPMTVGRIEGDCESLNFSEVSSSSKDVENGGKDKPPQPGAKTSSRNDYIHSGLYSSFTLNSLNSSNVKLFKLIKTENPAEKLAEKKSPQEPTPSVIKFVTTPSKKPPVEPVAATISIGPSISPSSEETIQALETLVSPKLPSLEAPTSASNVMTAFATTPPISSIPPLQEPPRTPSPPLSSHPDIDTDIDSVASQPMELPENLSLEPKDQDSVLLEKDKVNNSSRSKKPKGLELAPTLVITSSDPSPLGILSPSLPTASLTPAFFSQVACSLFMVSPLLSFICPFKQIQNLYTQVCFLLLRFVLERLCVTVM
# Summary of the method: as §1
# ETV2 = molecular target: T4, ETV2 (Homo sapiens, UniProt O00321 1-342); settings: protein: recombinant; tags: N-terminal GST; dsDNA, one strand shown
# T4 sequence: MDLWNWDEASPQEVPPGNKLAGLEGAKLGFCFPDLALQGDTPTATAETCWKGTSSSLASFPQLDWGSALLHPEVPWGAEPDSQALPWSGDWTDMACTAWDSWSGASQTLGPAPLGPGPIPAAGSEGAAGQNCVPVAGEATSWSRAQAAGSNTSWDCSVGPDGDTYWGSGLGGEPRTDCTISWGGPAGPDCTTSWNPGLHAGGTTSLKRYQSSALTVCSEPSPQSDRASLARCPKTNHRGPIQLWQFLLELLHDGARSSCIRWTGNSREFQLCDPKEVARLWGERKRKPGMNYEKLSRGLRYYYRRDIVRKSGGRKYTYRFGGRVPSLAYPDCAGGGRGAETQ
# Summary of the method: as §1
# ELF3 = molecular target: T5, ELF3 (Homo sapiens, UniProt P78545 1-371); settings: protein: recombinant; tags: N-terminal GST; dsDNA, one strand shown
# T5 sequence: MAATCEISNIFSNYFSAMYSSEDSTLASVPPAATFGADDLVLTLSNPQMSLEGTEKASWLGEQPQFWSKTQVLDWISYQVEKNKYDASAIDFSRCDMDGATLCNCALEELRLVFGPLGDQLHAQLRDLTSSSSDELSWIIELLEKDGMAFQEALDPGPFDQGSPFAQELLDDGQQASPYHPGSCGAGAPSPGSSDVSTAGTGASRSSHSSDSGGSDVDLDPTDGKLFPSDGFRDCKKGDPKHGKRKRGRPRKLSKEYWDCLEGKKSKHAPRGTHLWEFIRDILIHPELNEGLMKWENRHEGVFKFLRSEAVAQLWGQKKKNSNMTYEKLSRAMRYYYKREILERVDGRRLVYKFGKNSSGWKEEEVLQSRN
# Summary of the method: as §1
# CRX = CRX (Homo sapiens, UniProt O43186 1-299); settings: protein: recombinant; tags: N-terminal GST; dsDNA, one strand shown
# Summary of the method: as §1
# ETV1 = ETV1 (Homo sapiens, UniProt P50549 1-477); settings: protein: recombinant; tags: N-terminal GST; dsDNA, one strand shown
# Summary of the method: as §1
# ERF = molecular target: T6, ERF (Homo sapiens, UniProt P50548 1-548); settings: protein: recombinant; tags: N-terminal GST; dsDNA, one strand shown
# T6 sequence: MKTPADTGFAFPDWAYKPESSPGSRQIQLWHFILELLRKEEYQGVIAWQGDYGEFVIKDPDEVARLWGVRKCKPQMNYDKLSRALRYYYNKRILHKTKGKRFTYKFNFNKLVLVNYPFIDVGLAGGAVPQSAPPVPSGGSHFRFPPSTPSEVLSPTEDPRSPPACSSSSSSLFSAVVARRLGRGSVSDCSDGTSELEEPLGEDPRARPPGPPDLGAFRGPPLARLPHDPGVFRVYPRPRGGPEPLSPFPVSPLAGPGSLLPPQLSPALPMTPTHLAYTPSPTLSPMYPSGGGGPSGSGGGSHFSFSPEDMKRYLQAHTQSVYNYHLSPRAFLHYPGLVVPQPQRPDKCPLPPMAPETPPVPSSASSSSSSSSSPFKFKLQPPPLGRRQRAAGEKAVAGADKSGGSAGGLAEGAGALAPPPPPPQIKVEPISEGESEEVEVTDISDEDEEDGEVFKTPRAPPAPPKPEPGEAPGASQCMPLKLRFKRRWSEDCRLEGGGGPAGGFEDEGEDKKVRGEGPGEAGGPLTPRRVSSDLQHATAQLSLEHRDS
# Summary of the method: as §1
# ETV3L = molecular target: T7, ETV3L (Homo sapiens, UniProt Q6ZN32 1-361); settings: protein: recombinant; tags: N-terminal GST; dsDNA, one strand shown
# T7 sequence: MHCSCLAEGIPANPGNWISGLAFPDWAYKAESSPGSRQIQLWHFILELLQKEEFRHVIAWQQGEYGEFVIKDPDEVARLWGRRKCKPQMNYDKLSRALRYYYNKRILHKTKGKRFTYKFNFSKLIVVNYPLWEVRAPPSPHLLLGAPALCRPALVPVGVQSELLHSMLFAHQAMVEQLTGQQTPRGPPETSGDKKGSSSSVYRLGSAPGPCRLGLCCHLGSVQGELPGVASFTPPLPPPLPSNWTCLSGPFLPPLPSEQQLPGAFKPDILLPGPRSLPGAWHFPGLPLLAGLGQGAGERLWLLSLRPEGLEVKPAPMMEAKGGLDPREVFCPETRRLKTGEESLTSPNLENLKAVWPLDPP
# Summary of the method: as §1
# ETS2 = molecular target: T8, ETS2 (Homo sapiens, UniProt P15036 1-469); settings: protein: recombinant; tags: N-terminal GST; dsDNA, one strand shown
# T8 sequence: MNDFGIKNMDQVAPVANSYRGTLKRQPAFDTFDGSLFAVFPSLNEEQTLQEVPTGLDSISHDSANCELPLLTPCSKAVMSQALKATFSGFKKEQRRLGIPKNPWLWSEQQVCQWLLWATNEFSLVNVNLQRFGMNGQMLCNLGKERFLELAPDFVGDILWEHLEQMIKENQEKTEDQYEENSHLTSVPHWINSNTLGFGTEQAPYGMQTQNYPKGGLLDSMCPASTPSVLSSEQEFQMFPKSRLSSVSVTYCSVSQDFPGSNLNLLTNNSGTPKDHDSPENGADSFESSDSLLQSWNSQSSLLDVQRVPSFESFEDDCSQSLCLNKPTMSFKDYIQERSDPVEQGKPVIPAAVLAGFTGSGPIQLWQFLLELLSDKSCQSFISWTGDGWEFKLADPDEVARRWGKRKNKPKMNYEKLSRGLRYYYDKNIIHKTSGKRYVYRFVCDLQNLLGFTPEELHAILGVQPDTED
# Summary of the method: as §1
# SPDEF = molecular target: T9, SPDEF (Homo sapiens, UniProt O95238 1-335); settings: protein: recombinant; tags: N-terminal GST; dsDNA, one strand shown
# T9 sequence: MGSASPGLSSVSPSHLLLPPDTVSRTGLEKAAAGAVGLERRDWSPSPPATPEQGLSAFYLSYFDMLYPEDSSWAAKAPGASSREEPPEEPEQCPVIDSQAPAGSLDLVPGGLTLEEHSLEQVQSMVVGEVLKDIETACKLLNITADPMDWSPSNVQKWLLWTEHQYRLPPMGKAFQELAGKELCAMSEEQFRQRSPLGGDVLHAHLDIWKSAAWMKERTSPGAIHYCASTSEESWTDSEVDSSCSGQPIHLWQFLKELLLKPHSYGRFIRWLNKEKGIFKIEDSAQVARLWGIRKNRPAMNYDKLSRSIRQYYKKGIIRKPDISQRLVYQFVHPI
# Summary of the method: as §1
# ETV7 = molecular target: T10, ETV7 (Homo sapiens, UniProt Q9Y603 1-341); settings: protein: recombinant; tags: N-terminal GST; dsDNA, one strand shown
# T10 sequence: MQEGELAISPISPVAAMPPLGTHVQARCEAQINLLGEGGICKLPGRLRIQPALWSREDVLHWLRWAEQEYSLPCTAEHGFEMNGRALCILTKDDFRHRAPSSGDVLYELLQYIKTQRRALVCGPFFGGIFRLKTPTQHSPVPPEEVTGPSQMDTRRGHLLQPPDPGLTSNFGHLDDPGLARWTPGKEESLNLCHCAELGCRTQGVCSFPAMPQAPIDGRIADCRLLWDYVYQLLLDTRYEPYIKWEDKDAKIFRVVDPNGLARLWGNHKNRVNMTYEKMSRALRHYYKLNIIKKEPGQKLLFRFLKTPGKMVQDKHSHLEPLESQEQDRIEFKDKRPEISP
# Summary of the method: as §1
# ELF5 = molecular target: T11, ELF5 (Homo sapiens, UniProt Q9UKW6-2 1-255); settings: protein: recombinant; tags: N-terminal GST; dsDNA, one strand shown
# T11 sequence: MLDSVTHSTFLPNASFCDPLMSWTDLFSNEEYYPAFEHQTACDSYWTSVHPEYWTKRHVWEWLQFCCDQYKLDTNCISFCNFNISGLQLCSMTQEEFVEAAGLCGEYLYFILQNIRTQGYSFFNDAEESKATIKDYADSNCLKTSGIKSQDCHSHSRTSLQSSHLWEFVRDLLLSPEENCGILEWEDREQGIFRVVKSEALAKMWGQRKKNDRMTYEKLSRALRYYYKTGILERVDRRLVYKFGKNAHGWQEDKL
# Summary of the method: as §1
# ETV3 = molecular target: T12, ETV3 (Homo sapiens, UniProt P41162-2 1-143); settings: protein: recombinant; tags: N-terminal GST; dsDNA, one strand shown
# T12 sequence: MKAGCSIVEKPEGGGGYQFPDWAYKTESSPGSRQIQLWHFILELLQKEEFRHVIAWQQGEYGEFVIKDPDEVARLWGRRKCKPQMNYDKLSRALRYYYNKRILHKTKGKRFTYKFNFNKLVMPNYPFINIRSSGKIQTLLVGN
# Summary of the method: as §1
# ETV6 = ETV6 (Homo sapiens, UniProt P41212 1-452); settings: protein: recombinant; tags: N-terminal GST; dsDNA, one strand shown
# Summary of the method: as §1
# Chain of ETV1 (P50549 whole entry): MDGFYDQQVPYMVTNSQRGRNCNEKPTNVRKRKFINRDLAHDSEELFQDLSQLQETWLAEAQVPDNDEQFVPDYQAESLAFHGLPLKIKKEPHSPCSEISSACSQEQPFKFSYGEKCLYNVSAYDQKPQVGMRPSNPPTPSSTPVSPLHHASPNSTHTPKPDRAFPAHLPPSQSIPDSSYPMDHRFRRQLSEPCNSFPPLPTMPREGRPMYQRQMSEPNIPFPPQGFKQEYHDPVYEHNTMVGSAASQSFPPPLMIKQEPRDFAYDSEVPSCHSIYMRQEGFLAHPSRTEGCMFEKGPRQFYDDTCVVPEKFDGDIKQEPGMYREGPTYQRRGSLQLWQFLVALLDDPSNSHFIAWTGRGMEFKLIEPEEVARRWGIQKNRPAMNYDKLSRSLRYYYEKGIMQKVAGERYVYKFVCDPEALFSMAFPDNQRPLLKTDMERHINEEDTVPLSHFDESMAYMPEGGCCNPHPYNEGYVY
# Chain of ETV6 (P41212 whole entry): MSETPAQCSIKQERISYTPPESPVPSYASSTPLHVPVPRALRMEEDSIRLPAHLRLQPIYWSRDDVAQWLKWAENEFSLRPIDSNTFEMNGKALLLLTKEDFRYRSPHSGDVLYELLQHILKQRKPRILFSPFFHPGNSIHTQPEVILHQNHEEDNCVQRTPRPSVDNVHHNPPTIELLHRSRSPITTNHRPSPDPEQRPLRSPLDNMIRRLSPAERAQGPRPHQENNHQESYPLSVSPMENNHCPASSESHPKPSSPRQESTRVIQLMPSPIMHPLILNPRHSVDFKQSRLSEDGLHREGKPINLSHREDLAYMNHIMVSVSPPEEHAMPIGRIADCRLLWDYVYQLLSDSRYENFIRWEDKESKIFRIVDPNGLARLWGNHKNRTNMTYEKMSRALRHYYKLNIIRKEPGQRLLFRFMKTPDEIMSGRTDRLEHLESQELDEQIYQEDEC
# Chain of CRX (O43186 whole entry): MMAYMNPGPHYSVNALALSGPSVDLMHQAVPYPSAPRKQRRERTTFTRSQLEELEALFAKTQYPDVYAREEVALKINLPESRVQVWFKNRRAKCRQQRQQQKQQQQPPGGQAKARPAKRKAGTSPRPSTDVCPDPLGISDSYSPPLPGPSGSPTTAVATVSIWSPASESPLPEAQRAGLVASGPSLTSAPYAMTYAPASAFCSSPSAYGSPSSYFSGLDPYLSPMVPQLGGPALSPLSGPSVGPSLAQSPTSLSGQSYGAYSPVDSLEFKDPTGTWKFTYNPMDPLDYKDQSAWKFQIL
# Chain of HSF1 (Q00613 whole entry): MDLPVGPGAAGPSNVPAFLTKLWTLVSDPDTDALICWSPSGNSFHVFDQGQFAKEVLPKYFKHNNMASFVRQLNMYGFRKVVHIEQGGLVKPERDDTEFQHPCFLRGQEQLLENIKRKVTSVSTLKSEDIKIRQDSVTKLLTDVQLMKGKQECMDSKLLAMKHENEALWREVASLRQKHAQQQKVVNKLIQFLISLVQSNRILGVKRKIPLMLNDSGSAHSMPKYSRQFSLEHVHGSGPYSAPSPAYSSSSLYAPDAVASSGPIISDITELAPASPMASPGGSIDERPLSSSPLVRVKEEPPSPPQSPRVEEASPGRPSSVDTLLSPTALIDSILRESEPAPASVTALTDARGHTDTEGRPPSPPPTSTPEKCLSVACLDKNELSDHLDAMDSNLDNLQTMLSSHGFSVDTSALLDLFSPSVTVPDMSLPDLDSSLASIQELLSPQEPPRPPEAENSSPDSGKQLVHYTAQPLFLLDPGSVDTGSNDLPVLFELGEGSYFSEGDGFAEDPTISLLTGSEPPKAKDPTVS
# Chain of ELF4 (Q99607 whole entry): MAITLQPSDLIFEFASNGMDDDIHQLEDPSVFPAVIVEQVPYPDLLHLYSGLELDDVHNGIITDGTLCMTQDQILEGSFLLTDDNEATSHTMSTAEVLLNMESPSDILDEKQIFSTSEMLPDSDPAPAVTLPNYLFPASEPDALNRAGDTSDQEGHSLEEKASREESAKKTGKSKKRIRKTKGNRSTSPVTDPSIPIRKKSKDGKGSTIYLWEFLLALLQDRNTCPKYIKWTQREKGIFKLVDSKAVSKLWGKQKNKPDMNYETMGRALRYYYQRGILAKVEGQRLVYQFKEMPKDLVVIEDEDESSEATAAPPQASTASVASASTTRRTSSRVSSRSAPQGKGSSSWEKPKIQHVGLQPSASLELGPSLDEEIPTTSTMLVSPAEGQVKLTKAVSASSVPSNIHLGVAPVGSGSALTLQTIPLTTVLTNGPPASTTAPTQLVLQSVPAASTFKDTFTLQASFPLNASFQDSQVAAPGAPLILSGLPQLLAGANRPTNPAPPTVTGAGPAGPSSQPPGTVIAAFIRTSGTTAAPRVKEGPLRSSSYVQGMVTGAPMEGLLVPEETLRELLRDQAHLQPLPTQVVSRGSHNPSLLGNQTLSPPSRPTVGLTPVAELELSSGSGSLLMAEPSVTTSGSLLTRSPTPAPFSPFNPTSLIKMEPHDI
# Chain of ETV5 (P41161 whole entry): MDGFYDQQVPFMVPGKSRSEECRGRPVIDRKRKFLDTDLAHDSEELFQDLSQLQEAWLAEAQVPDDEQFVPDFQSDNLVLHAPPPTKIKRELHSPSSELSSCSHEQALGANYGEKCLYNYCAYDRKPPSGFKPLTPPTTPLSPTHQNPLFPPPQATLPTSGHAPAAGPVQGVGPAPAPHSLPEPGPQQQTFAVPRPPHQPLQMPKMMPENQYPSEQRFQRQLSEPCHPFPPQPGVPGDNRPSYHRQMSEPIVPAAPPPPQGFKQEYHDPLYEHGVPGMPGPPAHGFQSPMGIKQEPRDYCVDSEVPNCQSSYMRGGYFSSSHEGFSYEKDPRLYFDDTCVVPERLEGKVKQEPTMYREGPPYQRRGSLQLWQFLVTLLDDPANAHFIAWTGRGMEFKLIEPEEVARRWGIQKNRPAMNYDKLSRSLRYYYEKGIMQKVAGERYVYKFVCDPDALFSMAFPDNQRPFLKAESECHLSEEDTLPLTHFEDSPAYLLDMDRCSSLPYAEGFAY
sequence,measurement,setting,value
AATAAG,binding signal,FEV,"1.26 fold enrichment (6-mer frequency, TF over GST control)"
same,binding signal,ETV5,"1.25 fold enrichment (6-mer frequency, TF over GST control)"
same,binding signal,HSF1,"1.52 fold enrichment (6-mer frequency, TF over GST control)"
same,binding signal,SPIC,"1.3 fold enrichment (6-mer frequency, TF over GST control)"
same,binding signal,ELF4,"1.26 fold enrichment (6-mer frequency, TF over GST control)"
same,binding signal,ELK4,"1.2 fold enrichment (6-mer frequency, TF over GST control)"
same,binding signal,ETV2,"1.19 fold enrichment (6-mer frequency, TF over GST control)"
same,binding signal,ELF3,"1.29 fold enrichment (6-mer frequency, TF over GST control)"
same,binding signal,CRX,"1.98 fold enrichment (6-mer frequency, TF over GST control)"
same,binding signal,ETV1,"1.26 fold enrichment (6-mer frequency, TF over GST control)"
same,binding signal,ERF,"1.32 fold enrichment (6-mer frequency, TF over GST control)"
same,binding signal,ETV3L,"1.18 fold enrichment (6-mer frequency, TF over GST control)"
same,binding signal,ETS2,"1.24 fold enrichment (6-mer frequency, TF over GST control)"
same,binding signal,SPDEF,"1.26 fold enrichment (6-mer frequency, TF over GST control)"
same,binding signal,ETV7,"1.19 fold enrichment (6-mer frequency, TF over GST control)"
same,binding signal,ELF5,"1.27 fold enrichment (6-mer frequency, TF over GST control)"
same,binding signal,ETV3,"1.29 fold enrichment (6-mer frequency, TF over GST control)"
same,binding signal,ETV6,"1.33 fold enrichment (6-mer frequency, TF over GST control)"
